Data: PubChem BioAssay (NCI)
The panel holds about 83,000 compounds, 20% with a hit somewhere; the sample as a whole holds those more often.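 For each line, cells grew in 96-well plates with the test compound present at a single concentration for 48 hours.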 Unmarked numbers belong to inactive results. The source made the active and inactive calls. How the source made its calls: active means growth percent below 10; inactive means the rest.

system: HL-60(TB) leukemia; test: NCI-60 one-dose screen, 48 h (100 = growth as untreated, 0 = no growth, -100 = all killed); conditions: 10 µM unless noted

SMILES	growth
COc1cc(/C=C2\SC(=S)N(/C=C/c3nc4ccccc4[nH]c3=O)C2=O)cc(OC)c1OC	70%
Cc1ccc(/C=C/C(=O)c2ccc(NC(=O)CSc3nc4c([nH]3)c(=O)n(C)c(=O)n4C)cc2)c(C)c1	94.5%
S=c1[nH]c2cc(Cl)ccc2o1	86.5%
Cc1ccc(Cl)cc1NC(=O)c1sc2nc3c(cc2c1N)C(=O)CCC3	82.2%
Cc1cc2nc(-c3ccccc3)c(-c3ccccc3)nc2cc1C	48.3%
Brc1ccc(Nc2nc(Nc3cnc4ccccc4c3)c3[nH]cnc3n2)cc1	92.9%
COc1ccc(C(c2cc(OC)c(OC)c(OC)c2)N2CCN(Cc3ccccc3)CC2)cc1 (centres undefined)	23%
CC1(C)CC(O)CCCCCCOc2c(CN)cccc2NC(=O)c2nc(cnc2N)-c2ccc(cc2)S1(=O)=O (centres undefined)	-49.3% (active)
COc1ccccc1/C=C(/C(=O)c1ccccc1)c1ccccc1	71.8%
COc1cc(N=Nc2cc(S(=O)(=O)O)cc3cc(S(=O)(=O)O)cc(O)c23)c(C)cc1N=Nc1c(S(=O)(=O)O)cc2cc(Nc3ccccc3)ccc2c1O	93.6%
CCOC(=O)C(O)C(O)C(=O)OCC (centres undefined)	102%
C=C1C(=O)O[C@H]2[C@H]1CC/C(COC(=O)c1cc3cc(F)ccc3[nH]1)=C\CC[C@@]1(C)O[C@@H]21	-32.6% (active)
O=c1oc2ccc(Br)cc2c(=O)n1-c1ccc(Br)cc1F	-39.1% (active)
COc1cccc(-c2cnco2)c1OCc1c(C)c(COc2c(OC)cccc2-c2cnco2)c(C)c(COc2c(OC)cccc2-c2cnco2)c1C	76.4%
